PubChem BioAssay (NCI)
About 83,000 compounds went through this panel and 20% of them were active in at least one assay; those are over-represented in the sample as a whole.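 A percent growth of 40 corresponds to 60% growth inhibition; 0 means no net growth; -100 means all cells died. Active threshold: below 10.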 Unmarked numbers belong to inactive results. Calls of active or inactive are those of the source.

What follows are molecules tested on MDA-MB-468 breast (assay: NCI-60 one-dose screen, 48 h (100 = growth as untreated, 0 = no growth, -100 = all killed)). Details: 10 µM unless noted.

Row | SMILES | growth
1 | Cn1c(SCC(=O)c2ccc(Br)cc2)nc2ccccc2c1=O | 89.9%
2 | OCC(Nc1ncnc2ccc(-c3cnc4cnccn34)cc12)c1ccccc1 (stereo not given) | -2.48% (active)
3 | Cc1cc(C(=O)O)c(C)n1-c1cccc(C(=O)O)c1 | 70.1%
4 | Cc1cc(C)c(C(=O)c2cccs2)c(C)c1 | 105%
5 | COc1ccc(OC)c(Nc2nnc(-c3ccc(Cl)cc3)o2)c1 | 74.2%
6 | C=C1CCC2C3(C)COC(c4ccc(N(C)C)cc4)OC3CCC2(C)C1C/C=C1/C(=O)OCC1O (stereo not given) | 22.2%
7 | O=C1NC(=O)C(=Cc2cn(Cc3cn(Cc4ccc(Cl)cc4Cl)nn3)c3ccccc23)C(=O)N1 | 2.08% (active)
8 | Cc1cc(O)ccc1C1=NN(c2ccc(S(C)(=O)=O)cc2)C(=O)CC1 | 103%
9 | O=C(CCc1nnc2sc(COc3ccccc3)nn12)c1nc2ncccc2[nH]1 | 100%
10 | Cc1ccccc1/C=C/C(=O)c1cccc(OCCCOc2cccc(C(=O)/C=C/c3ccccc3C)c2)c1 | 108% [3 µM]
11 | CCCCCn1sc(=O)n(Cc2ccc(CNC(=O)OCc3ccc4c(Cl)cc(Cl)c(O)c4n3)cc2)c1=O | 59.8%
12 | CC1(C)[C@@H](O)CC[C@]2(C)[C@H]3CC[C@@H]4[C@H]5[C@H](c6cn(-c7ccccc7)nn6)CC[C@]5(CO)CC[C@@]4(C)[C@]3(C)CC[C@@H]12 | 65.4%
13 | CC/C(=C(/c1ccc(OCCN(C)C)cc1)c1ccc(OC(=O)CCCCC(=O)c2c(C)[nH]c(/C=C3\N=C(c4ccc[nH]4)C=C3OC)c2C)cc1)c1ccccc1 | 47.5%
14 | C=C1C(=O)O[C@H]2[C@H]1CC/C(COC(=O)NCCCCCCCCNC(=O)OC/C1=C/CC[C@@]3(C)O[C@H]3[C@H]3OC(=O)C(=C)[C@@H]3CC1)=C\CC[C@@]1(C)O[C@@H]21 | -46.1% (active)
15 | O=C(Oc1cccnc1)c1ccsc1Nc1ccnc(C(F)(F)F)c1 | 17%
16 | O=[N+]([O-])c1ccc(-c2cn3nc(-c4c[nH]c5ccccc45)sc3n2)cc1 | 96%
17 | O=C(/C=C/c1cc2ccccc2[nH]c1=O)/C=C/c1cc2ccccc2[nH]c1=O | -31.7% (active)
18 | COc1cc(-c2ccc(-c3ccc(C(=N)N)cc3)s2)cc(OC)c1OC | -22.8% (active)
19 | C[C@H]1Oc2cc(cnc2N)-c2c(nn(C)c2C#N)CN(C)C(=O)c2ccc(F)cc21 | 98.5%
20 | Cc1ccc(NC(=O)c2ccc(CN3CCN(C)CC3)c(C(F)(F)F)c2)cc1Oc1ccc(-c2[nH]nc3ncnc(N)c23)cc1 | 117%

Row | SMILES | growth
21 | O=c1c2c(c(=O)n1O)c1c3ccc[nH]c3nc1c1nc3[nH]cccc3c12 | 64%
22 | c1ccc(Nc2nnc(-c3cc(-c4cccnc4)n(-c4ccccc4)n3)s2)cc1 | 104%
23 | COc1cc(-c2nc3c(ncc4ccc(=O)n(-c5ccccc5)c43)s2)cc(OC)c1OC | 47.3%
24 | CC(=O)Nc1cccc(Nc2nc(N[C@@H](C)c3ccccc3)c3ccccc3n2)c1 | -39.8% (active)
25 | Cc1onc(-c2ccccc2)c1C(=O)N/N=C/c1cc(Cl)cc(Cl)c1O | 24.7%
26 | OCCn1cc(-c2nc(-c3c[nH]c4ncccc34)cs2)c2cc(F)ccc21 | -11.1% (active)
27 | COc1ccc2c(ccc[n+]2C)c1 | 81.5%
28 | COc1ccc2cc(-c3ccc(NC(C)=O)c(=O)o3)ccc2c1 | 106%
29 | [O-][n+]1c(Cl)cc(Cl)c2ccccc21 | 123%
30 | O=[N+]([O-])c1cnc(Sc2ccncn2)s1 | -63.7% (active)
31 | CNC(=O)c1cc(Oc2ccc3nc(NC(=O)Nc4ccc(Cl)c(C(F)(F)F)c4)sc3c2)ccn1 | -5.09% (active)
32 | Oc1c(I)cc(-c2nc3ccccc3s2)cc1CN(Cc1ccccn1)Cc1ccccn1 | -11.4% (active)
33 | C=C1C(=O)O[C@H]2[C@H]1CC/C(COC(=O)NCc1ccc(Cn3c(=O)sn(-c4ccc(C#N)cc4)c3=O)cc1)=C\CC[C@@]1(C)O[C@@H]21 | 7.72% (active)
34 | O=C1OCC2=C1C(c1ccccc1)c1cc3c(cc1N2CCO)CCC3 (stereo not given) | 15%
35 | C[C@@H]1CN(c2ccc3ncc(C#Cc4cncc(C(=O)Nc5ccc(CN6CCN(C)CC6)c(C(F)(F)F)c5)c4)n3n2)C[C@H](C)O1 | -76.7% (active)
36 | COc1ccc(-c2nc(C(Cl)Cl)nc3cc(-c4ccccc4)nn23)cc1 | -55.8% (active)
37 | Cc1ncc(C(=O)Nc2ccc(CN3CCN(C)CC3)c(C(F)(F)F)c2)cc1C#Cc1c(N)ncc2ccccc12 | -74.8% (active)
38 | CCOc1cccc(/C(N)=N/C(N)=N/c2nc3ccccc3s2)c1 | 85.6%
39 | CCc1ccc(C2=C/C(=C/c3ccc(Cl)cc3)C(=O)N2CCc2ccc(S(N)(=O)=O)cc2)cc1 | 13.5%
40 | COCCOC(=O)NC(=O)Nc1ccc(/C(=N/O)c2ccc(Cl)cc2)cc1 | 19.8%
